Reference: the supplement of paper PMC6992640

These compounds were tested on HCI01 (cells of a triple-negative basal-like breast cancer xenograft) (assay: cell viability of combination (% of vehicle); higher = less cytotoxic). Conditions: 1 µM; 72 h; partner dose: 10 nM.
Description: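 PDX cells were treated for 72 h with each drug at 1 µM plus carfilzomib (10 nM; 100 nM for WHIM2). Luciferase viability is expressed as percent of vehicle.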

Row | SMILES | cell viability of combination
1 | Cc1cc(C(C#N)c2ccc(Cl)cc2)c(Cl)cc1NC(=O)c1cc(I)cc(I)c1[O-].[Na+] (stereo not given) [Closantel Sodium] + CC(C)C[C@H](NC(=O)[C@H](CCc1ccccc1)NC(=O)CN1CCOCC1)C(=O)N[C@@H](Cc1ccccc1)C(=O)N[C@@H](CC(C)C)C(=O)[C@@]1(C)CO1 [Carfilzomib] | 68.9
2 | CCCCCCCCCCCC[N+](C)(C)CCOc1ccccc1.[Br-] [Domiphen Bromide] + CC(C)C[C@H](NC(=O)[C@H](CCc1ccccc1)NC(=O)CN1CCOCC1)C(=O)N[C@@H](Cc1ccccc1)C(=O)N[C@@H](CC(C)C)C(=O)[C@@]1(C)CO1 [Carfilzomib] | 71.1
3 | CCCCCCCCCCCCCCCC[N+](C)(C)C.[Br-] [Cetrimonium Bromide (CTAB)] + CC(C)C[C@H](NC(=O)[C@H](CCc1ccccc1)NC(=O)CN1CCOCC1)C(=O)N[C@@H](Cc1ccccc1)C(=O)N[C@@H](CC(C)C)C(=O)[C@@]1(C)CO1 [Carfilzomib] | 72.8
4 | CCCCCCCCCCCCCCCC[n+]1ccccc1.[Cl-] [Cetylpyridinium Chloride] + CC(C)C[C@H](NC(=O)[C@H](CCc1ccccc1)NC(=O)CN1CCOCC1)C(=O)N[C@@H](Cc1ccccc1)C(=O)N[C@@H](CC(C)C)C(=O)[C@@]1(C)CO1 [Carfilzomib] | 77
5 | Cc1cc(C(C#N)c2ccc(Cl)cc2)c(Cl)cc1NC(=O)c1cc(I)cc(I)c1O (stereo not given) [Closantel] + CC(C)C[C@H](NC(=O)[C@H](CCc1ccccc1)NC(=O)CN1CCOCC1)C(=O)N[C@@H](Cc1ccccc1)C(=O)N[C@@H](CC(C)C)C(=O)[C@@]1(C)CO1 [Carfilzomib] | 70.3
